Reference: PubChem BioAssay (NCI)
This is part of a sample that, as a whole, favours compounds with a hit. Of some 79,000 tested, about 15% had one in any assay. Activity calls are given as the source filed them. No stated cut-off is given here; in the data, active means growth inhibition above about 70%; inactive means the rest.

How the values were obtained:
[1] = NCI Yeast Anticancer Drug Screen. Data for the rad50 strain (AID 155);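 further: 0% = growth of vehicle-only cultures of the same strain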; conditions: S. cerevisiae rad50 strain growth inhibition; at 50.0 µM; stronger effect = higher value
Outline: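 Compounds were tested on a yeast strain with an engineered DNA damage repair alteration; the reported value is growth inhibition normalised to vehicle treatment.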

[2] = NCI Yeast Anticancer Drug Screen. Data for the mec2-1 strain (AID 157); conditions: S. cerevisiae mec2-1 strain, at 50.0 µM, stronger effect = higher value
Outline: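 Mutant yeast (mec2-1) grown with compound; growth inhibition relative to vehicle control reported.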

[3] = NCI Yeast Anticancer Drug Screen. Data for the sgs1 mgt1 strain (AID 161);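 further: 0% = growth of cultures given vehicle only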; conditions: S. cerevisiae sgs1 mgt1 strain, at 50.0 µM, stronger effect = higher value
Outline: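 Compounds are added to genetically altered yeast, and growth is compared with cultures given vehicle alone to give percent inhibition.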

[4] = NCI Yeast Anticancer Drug Screen. Data for the cln2 rad14 strain (AID 165);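 further: 0% = growth equal to vehicle treated cultures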; conditions: S. cerevisiae cln2 rad14 strain, at 50.0 µM, stronger effect = higher value
Outline: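 Readout is yeast growth inhibition versus vehicle-treated controls, using a strain with cln2 and rad14 alterations exposed to compound.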

[5] = NCI Yeast Anticancer Drug Screen. Data for the bub3 strain (AID 167); conditions: S. cerevisiae bub3 mutant strain, at 50.0 µM, stronger effect = higher value
Outline: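 Growth of a checkpoint-deficient yeast mutant is measured after compound exposure. Values represent inhibition relative to vehicle.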

[6] = NCI Yeast Anticancer Drug Screen. Data for the mlh1 rad18 strain (AID 175); conditions: S. cerevisiae mlh1 rad18 strain growth inhibition; at 50.0 µM; stronger effect = higher value
Outline: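 Genetically defined yeast (DNA repair-deficient) exposed to compounds; growth inhibition determined relative to vehicle.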

Measured: growth inhibition

C/C=C(\CC)C(C#N)(CCC)C(=O)OCC (stereo unspecified)
inactive: [1] -10.2% | [2] -17.6% | [3] -21.2% | [4] -9% | [5] -33.1% | [6] -17.6%

CS(C)=O.CS(C)=O.[Cl][Ru+2][Cl].[NH-]c1ccccc1[NH-]
inactive: [1] 38.6% | [2] 7.6% | [3] 34.4% | [4] 23.8% | [5] -1.9% | [6] 27.8%

CS(=O)(=O)Nc1ccccc1-c1nc2ccccc2c(=O)o1
inactive: [1] 26.6% | [2] 30.7% | [3] 27.2% | [4] 14.3% | [5] 33.2% | [6] 27.7%

O=c1[nH]c2cc(Cl)ccc2nc1C1=C(O)c2ccccc2C1
inactive: [1] 32% | [2] 12.7% | [3] 23.6% | [4] 3.35% | [5] 6.7% | [6] 30.6%

O=C(O)CCC(=O)C(Cc1ccccc1)NC(=O)c1ccccc1 (stereo unspecified)
inactive: [1] -14.4% | [2] -16.6% | [3] -10.1% | [4] -4.05% | [5] 6.1% | [6] -10.4%

CCC(C)C(=O)OC1C(=O)OC2CC3C(C)=CC(=O)C(O)C3(C)C3C4(O)OCC23C1C(C)C4O (stereo unspecified)
active: [1] 90.3% | [2] 93% | [3] 90% | [4] 91.3% | [5] 90.6% | [6] 92.1%

CCOC(=O)NC1c2ccccc2Oc2ccccc21
inactive: [1] -4.5% | [2] -5.4% | [3] 4.95% | [4] -16.3% | [5] 11% | [6] 2.3%

C=CCOC(=O)C(C#N)C(C)CC(=O)OCC (stereo unspecified)
inactive: [1] -5.65% | [2] -1.15% | [3] -22.9% | [4] -0.35% | [5] 5.25% | [6] -5.55%

COc1cccc(CC(=O)O)c1OC
inactive: [1] 22.9% | [2] -4.75% | [3] -12% | [4] 1.8% | [5] -3.5% | [6] 12.6%

CN(C)c1ccc(/C=C(/NC(=O)c2ccccc2)C(N)=O)cc1
inactive: [1] 13.9% | [2] 4.55% | [3] 8.95% | [4] 8.1% | [5] 7.6% | [6] 5.1%

COC(=O)CC(NC(=O)C(Cc1cncn1C(=O)OCc1ccccc1)NC(=O)OCc1ccccc1)C(=O)O (stereo unspecified)
inactive: [1] 10.2% | [2] 3.25% | [3] 0.45% | [4] 6.8% | [5] 0.05% | [6] -4.55%

Cc1ccc(NCC#N)cc1
inactive: [1] 27.1% | [2] 15.2% | [3] -1.1% | [4] -12.6% | [5] 15.4% | [6] 36.5%

O=C(NCCCCCCNC(=O)Nc1cccc2ccccc12)Nc1cccc2ccccc12
inactive: [1] -13.9% | [2] -14.4% | [3] 7.05% | [4] -7.75% | [5] -2.3% | [6] -13.6%

O=C(O)CCC(=O)c1ccc[nH]1
inactive: [1] 7.3% | [2] -23.2% | [3] -30.1% | [4] 19.2% | [5] 15.1% | [6] -19.1%

Cc1ccc(Nc2c3ccccc3nc3ccccc23)cc1
active: [1] 97.9% | [2] 88.5% | [3] 93.8% | [4] 91.1% | [5] 88.2% | [6] 97.1%

Cc1cc(C)c2c(c1)C(=O)c1ccccc1C2=O
inactive: [1] 42.6% | [2] 47.1% | [3] 47.4% | [4] 38% | [5] 30.9% | [6] 58.8%

O=C1C=CC(=O)c2c1ccc1c3ccccc3n(CCCCCn3c4ccccc4c4ccc5c(c43)C(=O)C=CC5=O)c21
inactive: [1] -20.8% | [2] -9.85% | [3] -18.2% | [4] 0.8% | [5] -28.4% | [6] -19%

COC(=O)CCc1cc(=O)oc2ccc3cc(CC(=O)OC)oc3c12
inactive: [1] 5.75% | [2] -7.65% | [3] 4.7% | [4] -6.1% | [5] -7.2% | [6] 2.15%

CCC(=O)OC1(c2ccccc2)C(CN(C)C)CCCC1CN(C)C (stereo unspecified)
inactive: [1] -11.2% | [2] -17.6% | [3] -22.2% | [4] -47.9% | [5] 2.85% | [6] -14.9%

NCCOc1ccccn1
inactive: [1] -1.7% | [2] -10.8% | [3] -0.6% | [4] -10.7% | [5] 1% | [6] -1.9%

Clc1ccc(N=Cc2ccccc2Cl)cc1
inactive: [1] 34.8% | [2] 16.1% | [3] 25.2% | [4] -13.7% | [5] 42% | [6] 19.7%

O=C(Oc1ccc(-c2ccc([N+](=O)[O-])cc2)cc1)c1ccccc1
inactive: [1] 29.8% | [2] 3.9% | [3] 17% | [4] 15.4% | [5] 19.9% | [6] 8.25%

CC(C)(C)NC1=C([N+](=O)[O-])CCCC1
inactive: [1] 4.25% | [2] 6% | [3] -1.05% | [4] -19.6% | [5] 11.9% | [6] 4.5%

Cc1nn(C(=O)Cc2ccccc2)c2c1C(c1ccc([N+](=O)[O-])cc1)SC(N)=N2 (stereo unspecified)
inactive: [1] 11.4% | [2] 9.9% | [3] 22.4% | [4] 15.8% | [5] 8.15% | [6] 9.75%

N#CCCOCCN1CCN(c2cccc(Cl)c2)CC1
inactive: [1] 9.85% | [2] -7.8% | [3] 12% | [4] -2.6% | [5] 51.6% | [6] 23.1%

Nc1ccccc1C(=O)N/N=C/c1cccnc1
inactive: [1] 11.1% | [2] -21.3% | [3] 17.7% | [4] 9.45% | [5] 13.2% | [6] -16.6%

Cc1cc(C(N)=O)c(C(N)=O)c(=O)[nH]1
inactive: [1] -13.1% | [2] 2% | [3] 0% | [4] -7.5% | [5] -14.2% | [6] 15.8%

O=C1c2ccccc2NC(c2cc(Cl)cc(Cl)c2O)N1CCc1ccccn1 (stereo unspecified)
inactive: [1] 8.05% | [2] -21.9% | [3] -14.4% | [4] 14.7% | [5] -25.1% | [6] -11.9%

COc1ccc2c(c1)CC[C@@H]1[C@@H]2CC[C@@]2(C)[C@H]1C[C@@](C)(O)[C@H]2O
inactive: [1] -5.65% | [2] 3.05% | [3] -2.45% | [4] -59.9% | [5] 10.8% | [6] -11.7%

NC(=O)c1nnc2cc(F)c(F)cc2c1N
inactive: [1] -15.8% | [2] -20.8% | [3] -9.65% | [4] 3.8% | [5] 9.5% | [6] -16.6%

CCCCCC(=O)O
inactive: [1] -20.2% | [2] -7.1% | [3] -42.1% | [4] 26.9% | [5] -38.9% | [6] 16.8%

COc1ccc2cc1Oc1cc3c(cc1OC)CC[N+](C)(C)C3Cc1ccc(cc1)Oc1c(OC)c(OC)cc3c1C(C2)[N+](C)(C)CC3 (stereo unspecified)
inactive: [1] -29.4% | [2] -16.4% | [3] -46.2% | [4] 10.8% | [5] -22.9% | [6] -19.3%

CCNC(=O)COc1ccc(Cl)cc1C(C)C
inactive: [1] -2.65% | [2] 7.75% | [3] 15.4% | [4] 18.8% | [5] -0.8% | [6] 0.7%

N#C/C(=C\N1CCNC1=S)C(=O)c1ccc2ccccc2c1
inactive: [1] 23.1% | [2] 1.75% | [3] -1.7% | [4] 0.55% | [5] 14.7% | [6] 11.6%

C/C(=C\O[Si](C)(C)C)c1ccccc1
inactive: [1] 37.6% | [2] 23.9% | [3] 12.4% | [4] 7.6% | [5] -11.2% | [6] 41.1%

CCOC(=O)C(C(=O)OCC)c1cnc2ccccc2c1Cl
inactive: [1] -0.7% | [2] -9.45% | [3] 6.55% | [4] -40.5% | [5] -4.5% | [6] 2.85%

CCC(Sc1cc(Cl)c(C)cc1S(=O)(=O)Nc1nc(N)nc(N(C)C)n1)C(=O)O (stereo unspecified)
inactive: [1] -16.1% | [2] -10.1% | [3] 6.3% | [4] 25.2% | [5] -12.3% | [6] 2%

O=C(CCCc1ccccc1)NO
inactive: [1] 14.7% | [2] 33.6% | [3] 17.5% | [4] 3.35% | [5] 10.8% | [6] 13.6%

CC(=O)O[C@H]1CC[C@@]2(C)[C@@H](CC[C@@H]3[C@@H]2CC(=O)[C@]2(C)[C@@H]4[C@H](C[C@@H]32)O[C@]2(CC[C@@H](C)CO2)[C@H]4C)C1
inactive: [1] -11.7% | [2] -12.2% | [3] -11.8% | [4] -13.2% | [5] -34.6% | [6] 2.3%

CCc1c(CNc2ccc(Cl)c(Cl)c2)ccc2nc(N)nc(N)c12
active: [1] 90.7% | [2] 92.2% | [3] 91.9% | [4] 90% | [5] 90.5% | [6] 89.7%

Cc1nc(=S)[nH][nH]1
inactive: [1] -0.75% | [2] 16.9% | [3] 6.15% | [4] 3.5% | [5] 8.15% | [6] 1%
